The values that follow come from ChEMBL document CHEMBL3988442, “University of Dundee, Small-Polar-MMV Screening Library” (2021).

For some of these results: Measured potencies and affinities stand elsewhere.

What all share (design): scale not given: direction of the effect not stated beside the values
For experiment [1], the target named is Protein translocase subunit SecA (Escherichia coli (strain K12)) (UniProt P10408). Nature of the experiment: Assay to Identify E. coli SecA ATPase Inhibitors. The class given is functional. Particulars: 30 µM.
Chain of Protein translocase subunit SecA (Escherichia coli (strain K12)) (P10408 whole entry): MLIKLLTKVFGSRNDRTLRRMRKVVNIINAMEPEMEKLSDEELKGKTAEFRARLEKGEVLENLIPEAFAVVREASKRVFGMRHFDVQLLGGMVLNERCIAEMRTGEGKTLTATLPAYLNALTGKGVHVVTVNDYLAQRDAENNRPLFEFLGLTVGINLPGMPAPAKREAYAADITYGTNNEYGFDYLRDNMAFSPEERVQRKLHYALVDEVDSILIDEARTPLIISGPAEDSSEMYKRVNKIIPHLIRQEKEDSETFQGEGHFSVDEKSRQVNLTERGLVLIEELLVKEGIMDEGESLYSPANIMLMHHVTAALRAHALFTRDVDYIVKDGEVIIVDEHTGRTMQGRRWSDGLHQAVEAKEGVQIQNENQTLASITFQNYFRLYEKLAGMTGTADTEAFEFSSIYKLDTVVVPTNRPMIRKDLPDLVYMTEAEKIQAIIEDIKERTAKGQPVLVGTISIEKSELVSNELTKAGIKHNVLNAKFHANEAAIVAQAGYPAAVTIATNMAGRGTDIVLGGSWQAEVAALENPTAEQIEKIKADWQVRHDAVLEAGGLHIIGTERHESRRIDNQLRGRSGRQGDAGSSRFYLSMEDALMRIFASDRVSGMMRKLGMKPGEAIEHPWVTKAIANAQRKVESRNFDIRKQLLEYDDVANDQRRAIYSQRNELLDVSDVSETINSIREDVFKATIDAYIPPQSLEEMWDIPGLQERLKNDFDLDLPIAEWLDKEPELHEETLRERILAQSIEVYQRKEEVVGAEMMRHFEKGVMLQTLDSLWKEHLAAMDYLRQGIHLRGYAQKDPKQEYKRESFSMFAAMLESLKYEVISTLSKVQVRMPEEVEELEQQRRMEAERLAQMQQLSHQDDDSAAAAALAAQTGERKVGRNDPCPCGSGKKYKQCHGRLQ
Experiment [2] deals with T1, Ubiquitin-activating enzyme e1, putative (Leishmania donovani (strain BPK282A1)) (UniProt E9BSI1).
T1 sequence (whole entry): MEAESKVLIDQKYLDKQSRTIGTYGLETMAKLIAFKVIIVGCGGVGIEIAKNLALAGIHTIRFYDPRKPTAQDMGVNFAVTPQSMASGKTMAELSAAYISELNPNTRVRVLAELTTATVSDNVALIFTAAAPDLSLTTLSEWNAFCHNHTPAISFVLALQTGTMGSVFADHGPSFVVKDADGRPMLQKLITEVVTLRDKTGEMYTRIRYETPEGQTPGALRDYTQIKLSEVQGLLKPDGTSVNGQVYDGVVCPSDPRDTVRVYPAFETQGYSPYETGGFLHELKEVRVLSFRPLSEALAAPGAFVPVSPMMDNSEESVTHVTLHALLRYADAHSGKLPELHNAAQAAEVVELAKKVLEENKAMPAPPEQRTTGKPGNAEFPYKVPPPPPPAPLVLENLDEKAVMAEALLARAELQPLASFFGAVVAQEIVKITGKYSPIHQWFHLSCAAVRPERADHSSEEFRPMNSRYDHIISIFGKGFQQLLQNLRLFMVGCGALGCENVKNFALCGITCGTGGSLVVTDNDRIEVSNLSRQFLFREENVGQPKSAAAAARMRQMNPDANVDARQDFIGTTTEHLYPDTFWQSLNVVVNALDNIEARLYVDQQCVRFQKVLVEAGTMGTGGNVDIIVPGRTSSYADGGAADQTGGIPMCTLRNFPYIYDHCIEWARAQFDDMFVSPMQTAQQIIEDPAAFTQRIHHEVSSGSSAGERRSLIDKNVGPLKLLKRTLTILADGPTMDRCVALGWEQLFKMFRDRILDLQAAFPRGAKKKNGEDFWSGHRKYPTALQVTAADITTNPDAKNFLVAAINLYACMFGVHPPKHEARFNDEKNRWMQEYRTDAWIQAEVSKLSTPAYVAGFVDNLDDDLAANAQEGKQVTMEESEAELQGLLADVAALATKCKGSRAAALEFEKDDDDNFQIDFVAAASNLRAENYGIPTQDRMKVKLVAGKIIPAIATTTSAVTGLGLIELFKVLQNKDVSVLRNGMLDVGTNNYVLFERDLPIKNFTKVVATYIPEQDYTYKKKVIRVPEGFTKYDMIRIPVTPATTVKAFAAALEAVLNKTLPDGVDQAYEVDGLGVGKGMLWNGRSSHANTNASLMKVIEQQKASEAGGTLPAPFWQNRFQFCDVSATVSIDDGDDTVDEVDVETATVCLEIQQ
Nature of the experiment: Leishmania donovani Ubiquitin Activating Enzyme (LdE1). The class given is functional. Particulars: 30 µM.

In experiment [3] the target is AMP-activated protein kinase, AMPK (Homo sapiens) (UniProt P54646+O43741+P54619+Q9UGJ0+Q9Y478+Q13131+Q9UGI9). Nature of the experiment: AMP-dependent Kinase enzyme assay. An in vitro enzyme assay that detects ADP turnover that is directly proportional to AMPK activity. This uses naive AMPK that is activated during the assay with MK-8722. The class given is functional. Particulars: 30 µM.

Experiment [4] addresses Sialic acid-binding Ig-like lectin 9 (Homo sapiens) (UniProt Q9Y336). Nature of the experiment: Hs-Siglec9 ALPHAscreen SOP 20170721. To be noted: 10 µM. (In general: In Alpha technology, singlet oxygen from a donor bead excites a nearby acceptor bead.)
For a further experiment, the system named is Trypanosoma cruzi. Nature of the experiment: Trypanosoma cruzi phosphomannomutase and mannose-1-phosphate guanylyltransferase assay. The class given is functional. Particulars: 10 µM.
For experiment [5], the target named is T2, Arginase-2, mitochondrial (Homo sapiens) (UniProt P78540).
T2 sequence (whole entry): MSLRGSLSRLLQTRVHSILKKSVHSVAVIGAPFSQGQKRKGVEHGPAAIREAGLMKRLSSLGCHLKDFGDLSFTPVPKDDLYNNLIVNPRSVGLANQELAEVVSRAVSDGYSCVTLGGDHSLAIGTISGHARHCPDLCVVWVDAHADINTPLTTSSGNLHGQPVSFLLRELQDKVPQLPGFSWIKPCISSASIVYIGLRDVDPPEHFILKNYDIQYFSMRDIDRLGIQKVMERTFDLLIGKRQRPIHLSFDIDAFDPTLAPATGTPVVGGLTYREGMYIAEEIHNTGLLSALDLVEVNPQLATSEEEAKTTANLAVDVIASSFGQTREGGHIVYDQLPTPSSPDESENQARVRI
Nature of the experiment: in vitro enzyme assay to detect the production of urea directly proportional to the activity of Arginase II. Note: in the data most compounds retested in dose-response had high values. The class given is functional. Particulars: 33.3 µM.

Experiment [6] deals with T3, Proteasome subunit beta (Trypanosoma cruzi) (UniProt O96673).
T3 sequence (whole entry): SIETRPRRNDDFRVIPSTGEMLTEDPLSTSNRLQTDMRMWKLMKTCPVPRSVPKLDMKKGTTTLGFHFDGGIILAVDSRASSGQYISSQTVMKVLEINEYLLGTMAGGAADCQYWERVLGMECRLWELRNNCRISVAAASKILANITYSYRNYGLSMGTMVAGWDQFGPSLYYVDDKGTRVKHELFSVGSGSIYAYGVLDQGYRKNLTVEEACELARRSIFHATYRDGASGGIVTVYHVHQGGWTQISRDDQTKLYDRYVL
Nature of the experiment: Trypanosoma cruzi proteasome chymotrypsin-like activity (TcProtChymo) assay. Note: in the data most compounds retested in dose-response had high values. Type of experiment: functional. To be noted: 9.37 µM.

The next experiment is filed under the species Homo sapiens. Nature of the experiment: To identify inhibition of the IFN signalling (Jak-Stat) pathway via expression of an eGFP reporter gene under the control of an IFN-stimulated response element (ISRE) containing MxA promoter. Type of experiment: functional. To be noted: 30 µM.
The target of experiment [7] is T4, Tyrosyl-tRNA synthetase, putative (Trypanosoma cruzi (strain CL Brener)) (UniProt Q4DSP6).
T4 sequence (whole entry): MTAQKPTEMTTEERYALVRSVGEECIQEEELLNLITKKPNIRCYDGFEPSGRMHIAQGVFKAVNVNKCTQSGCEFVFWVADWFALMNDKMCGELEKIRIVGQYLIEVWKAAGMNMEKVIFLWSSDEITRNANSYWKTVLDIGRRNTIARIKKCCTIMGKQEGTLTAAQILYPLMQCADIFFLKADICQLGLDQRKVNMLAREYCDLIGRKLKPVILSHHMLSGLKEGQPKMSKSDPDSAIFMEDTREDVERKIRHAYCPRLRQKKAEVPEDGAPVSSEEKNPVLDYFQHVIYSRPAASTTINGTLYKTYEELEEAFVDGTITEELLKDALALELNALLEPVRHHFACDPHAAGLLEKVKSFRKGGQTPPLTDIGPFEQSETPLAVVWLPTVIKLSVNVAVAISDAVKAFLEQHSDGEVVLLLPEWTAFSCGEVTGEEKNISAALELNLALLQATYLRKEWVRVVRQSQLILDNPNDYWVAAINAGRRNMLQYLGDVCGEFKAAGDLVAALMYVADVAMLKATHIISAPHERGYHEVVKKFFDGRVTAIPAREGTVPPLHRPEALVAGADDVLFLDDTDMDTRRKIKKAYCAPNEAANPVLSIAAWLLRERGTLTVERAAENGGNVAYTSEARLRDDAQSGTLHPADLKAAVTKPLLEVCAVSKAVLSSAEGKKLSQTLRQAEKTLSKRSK
Nature of the experiment: Trypanosoma cruzi tyrosyl tRNA synthetase (TcYRS) _High Tyrosine SOP. Note: in the data most compounds retested in dose-response had high values. Particulars: 30 µM. The class given is functional.

The target in experiment [8] is T4, Tyrosyl-tRNA synthetase, putative (Trypanosoma cruzi (strain CL Brener)). Nature of the experiment: Trypanosoma cruzi tyrosyl tRNA synthetase (TcYRS) SOP. Type of experiment: functional. Particulars: 30 µM.
Experiment [9] addresses Chromo domain-containing protein 1 (Saccharomyces cerevisiae (strain ATCC 204508 / S288c) (Baker's yeast)) (UniProt P32657). Nature of the experiment: ScCHD-1 Enzyme Inhibition Assay. Note: in the data most compounds retested in dose-response had high values. Type of experiment: functional. To be noted: 30 µM.

Chain of Sialic acid-binding Ig-like lectin 9 (Homo sapiens) (Q9Y336 whole entry): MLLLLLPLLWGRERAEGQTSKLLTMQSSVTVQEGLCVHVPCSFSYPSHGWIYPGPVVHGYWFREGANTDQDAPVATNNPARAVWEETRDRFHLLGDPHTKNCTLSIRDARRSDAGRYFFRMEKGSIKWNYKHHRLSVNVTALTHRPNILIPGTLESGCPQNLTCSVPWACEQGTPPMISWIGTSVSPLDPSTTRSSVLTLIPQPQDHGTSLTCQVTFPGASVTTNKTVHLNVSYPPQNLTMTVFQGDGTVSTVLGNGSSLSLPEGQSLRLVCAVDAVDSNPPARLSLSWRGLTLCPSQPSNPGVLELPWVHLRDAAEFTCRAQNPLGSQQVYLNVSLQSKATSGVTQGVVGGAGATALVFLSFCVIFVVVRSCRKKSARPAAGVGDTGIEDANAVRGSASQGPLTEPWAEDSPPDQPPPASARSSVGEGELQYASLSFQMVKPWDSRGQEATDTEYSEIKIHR
Chain of Chromo domain-containing protein 1 (Saccharomyces cerevisiae (strain ATCC 204508 / S288c) (Baker's yeast)) (P32657 whole entry, the tested form may be a part): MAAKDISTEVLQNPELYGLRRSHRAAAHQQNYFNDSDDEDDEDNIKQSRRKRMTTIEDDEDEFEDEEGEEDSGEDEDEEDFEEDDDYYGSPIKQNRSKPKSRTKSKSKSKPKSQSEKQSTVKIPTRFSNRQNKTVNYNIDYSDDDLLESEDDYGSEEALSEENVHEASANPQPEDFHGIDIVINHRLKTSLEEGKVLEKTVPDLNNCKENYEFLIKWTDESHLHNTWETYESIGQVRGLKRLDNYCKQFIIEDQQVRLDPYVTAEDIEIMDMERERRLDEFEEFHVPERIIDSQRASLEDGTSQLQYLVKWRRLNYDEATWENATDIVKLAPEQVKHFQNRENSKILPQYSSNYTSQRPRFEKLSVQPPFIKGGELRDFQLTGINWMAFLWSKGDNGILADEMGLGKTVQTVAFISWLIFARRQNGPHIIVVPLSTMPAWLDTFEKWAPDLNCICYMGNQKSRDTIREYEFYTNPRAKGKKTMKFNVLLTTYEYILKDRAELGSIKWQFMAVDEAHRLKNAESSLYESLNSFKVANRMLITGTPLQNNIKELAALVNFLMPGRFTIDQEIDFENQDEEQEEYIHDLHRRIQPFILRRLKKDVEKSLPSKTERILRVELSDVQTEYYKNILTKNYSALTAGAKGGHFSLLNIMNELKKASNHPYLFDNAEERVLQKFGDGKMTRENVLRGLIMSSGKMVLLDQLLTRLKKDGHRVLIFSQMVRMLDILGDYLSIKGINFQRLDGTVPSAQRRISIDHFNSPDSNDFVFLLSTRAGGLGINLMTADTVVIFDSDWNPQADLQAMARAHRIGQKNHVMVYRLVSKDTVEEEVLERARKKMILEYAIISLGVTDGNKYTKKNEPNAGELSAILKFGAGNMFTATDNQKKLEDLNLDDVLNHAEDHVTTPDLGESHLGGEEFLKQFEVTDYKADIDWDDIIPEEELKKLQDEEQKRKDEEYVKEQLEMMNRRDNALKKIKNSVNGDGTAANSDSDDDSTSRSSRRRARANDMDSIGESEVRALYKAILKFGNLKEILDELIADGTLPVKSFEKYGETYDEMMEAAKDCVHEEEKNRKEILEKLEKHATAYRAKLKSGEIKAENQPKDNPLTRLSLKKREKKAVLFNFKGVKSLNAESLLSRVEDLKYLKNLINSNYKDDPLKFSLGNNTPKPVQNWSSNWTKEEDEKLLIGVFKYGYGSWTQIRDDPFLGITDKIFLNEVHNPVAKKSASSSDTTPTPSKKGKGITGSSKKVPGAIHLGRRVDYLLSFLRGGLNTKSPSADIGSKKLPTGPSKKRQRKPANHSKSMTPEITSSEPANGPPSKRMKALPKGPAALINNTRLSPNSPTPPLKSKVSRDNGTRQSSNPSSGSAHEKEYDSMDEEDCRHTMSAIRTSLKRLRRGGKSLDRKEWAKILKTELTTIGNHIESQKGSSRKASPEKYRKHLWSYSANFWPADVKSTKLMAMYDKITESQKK

For the compound `O=C(CCCOc1ccc(F)cc1F)N1CCCC1Cn1cccn1` (stereo unspecified), the Percent Effect in experiment [1] is -7.68%; in experiment [2], 15.8%; in experiment [3], -5.85%; in experiment [4] it was 17.7%; in the experiment with Trypanosoma cruzi it was 4.01%; in experiment [5], 1.8%. For the same compound, the Percent Effect in experiment [6] is 8.38%; in the experiment listed under Homo sapiens it was 9.96%; in experiment [7], 5.42%; in experiment [8] it was 16.1%; in experiment [9], -6.65%.

Take `CCCC(NC(=O)c1ccc(OC)cc1F)c1nnn[nH]1` (stereo unspecified): the Percent Effect was -2.26% in [1]; 5.33% in experiment [2]; -8.28% in [3]; 11.5% in [4]; 5.16% in the experiment on Trypanosoma cruzi; 17.2% in experiment [5]. Besides, the Percent Effect in [6] is 9.24%; in the experiment filed under Homo sapiens it was -13.2%; in experiment [7] it was 4.92%; in [8], 8.64%; in experiment [9] it was -4.91%.

Take `CCCS(=O)(=O)NCc1cccnc1OCC`: the Percent Effect in [1] is 0.771%; in experiment [2], 2.6%; in experiment [3], -1.14%; in [4], 3.55%; in the experiment with Trypanosoma cruzi it was 1.28%; in [5] it was -5.52%. The Percent Effect is 6.32% in experiment [6]; 13.3% in the experiment filed under Homo sapiens; 1.07% in [7]; -1.24% in [8]; -7.12% in [9].

In the case of `Cc1noc([C@H]2C[C@@H]3CCN(C(=O)C4CCOCC4)C[C@H]3O2)n1`, the Percent Effect is -3.88% in experiment [1]; 0% in experiment [2]; 7.28% in experiment [3]; 1.95% in experiment [4]; -3.81% in the experiment with Trypanosoma cruzi; 8.6% in experiment [5]. The Percent Effect was 17% in [6]; -2.45% in the experiment listed under Homo sapiens; 1.08% in experiment [7]; 5.13% in [8]; 3.17% in experiment [9].

For `COCCC(=O)N1CCc2cc(Cl)cc(Cl)c2C1`, the Percent Effect was -3.86% in experiment [1]; -44.2% in experiment [2]; 0.226% in [3]; 19.2% in [4]; 1.87% in the experiment on Trypanosoma cruzi; 0% in [5]. Also, the Percent Effect was 14% in experiment [6]; -16.1% in the experiment filed under Homo sapiens; -3.23% in experiment [7]; -1.24% in experiment [8]; 126% in [9].

For the compound `OCCN1CCN(Cc2coc(-c3ccc(Cl)cc3)n2)CC1`, the Percent Effect in experiment [1] is -2.69%; in [2], -2.6%; in [3] it was 3.9%; in experiment [4], 4.43%; in the experiment with Trypanosoma cruzi it was 3%; in experiment [5], 4.27%. Also, the Percent Effect was 1.35% in experiment [6]; -6.89% in the experiment filed under Homo sapiens; 0% in experiment [7]; 7.32% in experiment [8]; -3.24% in [9].

Take `CCc1noc(CN2CCCC2c2noc(C3CC3)n2)n1` (stereo unspecified): the Percent Effect in [1] is 0.214%; in experiment [2], 21.6%; in [3] it was -11.2%; in [4], -6.88%; in the experiment with Trypanosoma cruzi, 3.68%; in experiment [5], -10%. Moreover, the Percent Effect in [6] is 12.8%; in the experiment listed under Homo sapiens, 19.7%; in experiment [7], 9.36%; in experiment [8], 18.5%; in experiment [9], -9.57%.

With `O=C(NCc1cccs1)[C@H]1CC[C@@H]2[C@@H](CCN2c2ncccn2)O1`, the Percent Effect in experiment [1] is -2.42%; in experiment [2], 5.41%; in experiment [3], -0.805%; in experiment [4], -3.31%; in the experiment on Trypanosoma cruzi, 6.45%; in [5] it was -0.833%. For the same compound, the Percent Effect in experiment [6] is 18.9%; in the experiment filed under Homo sapiens, 18.7%; in experiment [7] it was 8.91%; in experiment [8], 18.3%; in experiment [9] it was -3.92%.

Consider `Cn1cccc1C(=O)N1CC[C@H]2C[C@@H](c3ccncn3)O[C@@H]2C1`, for which the Percent Effect in [1] was -5.79%; in [2], 13.5%; in experiment [3], 3.37%; in experiment [4], -2.88%; in the experiment on Trypanosoma cruzi, -0.684%; in experiment [5], 6.69%. The Percent Effect in experiment [6] was 14.6%; in the experiment filed under Homo sapiens, 2.31%; in experiment [7], 4.32%; in [8], 5.13%; in [9], -0.0971%.

Consider `CC(CNC(=O)c1ccc(F)cc1Cl)N1CCCC1` (stereo unspecified), for which the Percent Effect in experiment [1] is -1.76%; in experiment [2], 9.72%; in experiment [3] it was 4.21%; in experiment [4] it was -4.19%; with Trypanosoma cruzi, -2.82%; in experiment [5], 6.18%. Besides, the Percent Effect in experiment [6] is 20.4%; in the experiment filed under Homo sapiens, -9.11%; in experiment [7], 3.16%; in experiment [8] it was 5.13%; in experiment [9], -0.608%.

Regarding `COCCN1C[C@@H](C)[C@@]2(COCCN(C(=O)Cc3ccccc3)C2)C1`, the Percent Effect was -2.42% in experiment [1]; 10.7% in experiment [2]; 4.69% in experiment [3]; 6.89% in experiment [4]; 1.54% with Trypanosoma cruzi; -54.7% in experiment [5]. Moreover, the Percent Effect in experiment [6] is 5.13%; in the experiment listed under Homo sapiens, -15.6%; in [7], 5.21%; in [8] it was 12.5%; in [9], -7.47%.
